# Lamin A splicing: LMNA splicing modulation | Potency, µM (doses to about 46.1 µM), for the others: top-dose ratio change, negative = inhibition, most hits filed as inhibitors | HeLa LMNA splicing GFP/RFP minigene ratio, 48 h | actives 0.01% (n = 200,000); active means well fitted inhibition curve with a large enough effect in the signal ratio, with a control signal flat, not every such curve was filed as active; inconclusive means small, poorly fitted or top-dose-only effect, or effect the other way, or a change in a side signal; the % refers to the signal ratio; further: on the % scale 0 is the no-effect control and ±100 the full control effect
#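 S3 HeLa cells stably expressing lamin A-EGFP splicing minigene plus DsRed2, 600 cells/well, 48 h compound exposure at 37C. Laser-scanning cytometry; analysed as GFP (500-530 nm)/RFP (575-640 nm) total intensity ratio; 0.5% DMSO vehicle.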
# HTT ATP protect: Huntington cell model cytoprotection by ATP luminescence; PC12 HTT-Q103 induced, cytoprotection, ATP luminescence, 40 h; Potency, µM (top dose mostly 56.4 µM), without a hit: cytoprotection (ATP increase), hits mostly activators; actives 0.14% (n = 230,000); AID 1471; further: % of control where 0% means no effect; nearly all actives have a fitted effect of over 45% in size
#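 Readout: ATPlite luminescence (ATP level). Model: stable PC12, inducible Htt exon1 Q103-GFP. Inducer: tebufenozide, 100 nM final. Compounds: dose series. No G418 in medium.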
# HTT aggregate: inhibitors of mutant huntingtin aggregate formation in PC12 cells | actives 1.1% (n = 220,000) | Potency, µM (highest dose often 46.1 µM), inactives show at the top dose activity change, negative = inhibition, actives largely listed as inhibitors | PC12 HttQ103-GFP aggregates, Acumen cytometry, 40 h | AID 1688; further: on the % scale 0 is the no-effect control and ±100 the full control effect; nearly all actives have a fitted effect of over 60% in size
#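 Read-out: GFP aggregate count by laser scanning cytometer (488 nm excitation, 500-530 nm emission, 1–25 µm objects >6 SD above background). Cells: PC12, inducible HTTex1-Q103-GFP, 100 nM tebufenozide; compounds titrated.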
# HPGD inh: HPGD (human) dehydrogenase inhibition | purified HPGD, NADH fluorescence kinetic, PGE2 substrate | actives 4.3% (n = 150,000) | Potency, µM, without a hit: top-dose activity change, negative = inhibition, usual class: inhibitors; active means well fitted inhibition curve with a large enough effect, not every such curve was filed as active; inconclusive means small, poorly fitted or top-dose-only effect, or another doubt; inactive means no such curve, though single readings can be large or run the other way; further: on the % scale 0 is the no-effect control and ±100 the full control effect
# Target sequence (P15428 whole entry, looked up): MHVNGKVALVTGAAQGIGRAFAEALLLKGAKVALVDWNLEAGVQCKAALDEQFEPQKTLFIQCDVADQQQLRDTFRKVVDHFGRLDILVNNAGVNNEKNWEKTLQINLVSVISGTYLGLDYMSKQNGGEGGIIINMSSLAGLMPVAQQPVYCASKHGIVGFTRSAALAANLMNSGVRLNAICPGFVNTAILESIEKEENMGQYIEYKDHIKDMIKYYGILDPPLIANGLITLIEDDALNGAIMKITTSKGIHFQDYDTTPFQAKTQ
#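 20 nM HPGD preincubated 15 min at room temperature with compound in 50 mM Tris-HCl pH 8, 0.01% Tween 20. Started with 1 mM NAD+ and 30 uM prostaglandin E2; NADH fluorescence (360/450 nm) read 5 times over 30-s intervals, last minus first.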
# ALDH1A1 inh: inhibitors of human aldehyde dehydrogenase 1A1 | P00352 | Purified ALDH1A1, NADH fluorescence, propionaldehyde substrate | Potency, µM (doses to about 75.3 µM), for the others: top-dose activity, negative = inhibition, hits mostly inhibitors | actives 7.3% (n = 220,000) | AID 1030; active means well fitted inhibition curve with a large enough effect, not every such curve was filed as active; inconclusive means small, poorly fitted or top-dose-only effect, or another doubt; inactive means no such curve, though single readings can be large or run the other way;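 further: plate controls were no enzyme wells and a reference inhibitor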
# The depositor's hits bear a star; ? = inconclusive; / = no result shown; [ ] = dose if it differs, or a comment. Compounds with a hit are over-represented: about 8.8% of the library has one in this group of screens. Unless noted, the call rests on the fitted dose curve; in most records, active means well fitted curve in the direction sought with a large enough effect; inconclusive means small, poorly fitted or top-dose-only effect, or another doubt; inactive means no such curve, though single readings can be large; an effect the other way counts as inactive or inconclusive. Potency means the concentration at half of the fitted maximal effect.
SMILES,Lamin A splicing,HTT ATP protect,HTT aggregate,HPGD inh,ALDH1A1 inh
O=C(CSc1nccn1C1CCCC1)Nc1cccc(F)c1,13%[46 µM],/,/,/,/
COc1ccc(C(NC(=O)/C=C/c2ccco2)c2ccc(OC)c(OC)c2)cc1 (stereo not given),?,26%[10 µM],9%,?,20µM*
COc1cc(CNn2c(C)n[nH]c2=S)cc(Cl)c1OCc1ccccc1,?,-42%,3%,16µM*,28µM*
C/C(=N\NC(=O)CN(c1ccccc1)S(=O)(=O)c1ccccc1[N+](=O)[O-])C(C)(C)C,-8%,22%[10 µM],-1%,-8%,-3%
CC1CCCC(C)N1C(=O)CSc1nnnn1Cc1ccccc1 (stereo not given),6%,-4%,7%,-5%,-10%
CCn1c(O)c(/C=C/C=C/C=Nc2ccccc2)sc1=S,19%[46 µM],/,/,/,?
Cc1ccc(OCCSc2nc(N)cc(N)n2)cc1,/,-13%,-1%,/,-6%
O=CN/C=C/c1cc(F)cc(F)c1F,/,16%,/,-2%,-13%
O=C(Cc1ccc(F)cc1)NCCc1csc2nc(-c3ccccc3F)nn12,23%[46 µM],/,/,/,/
CC(C)NC(=O)COc1ccc(OCc2ccccc2)cc1,-32%[46 µM],10%[10 µM],6%,/,2%
Fc1cc(F)c(F)c(SCCc2ccncc2)c1F,?,-22%,-5%,?,7.9µM*
COc1ccc(/C=C2/N=C(SC3CCOC3=O)N(c3cccc(OC)c3)C2=O)cc1 (stereo not given),-14%,-12%[10 µM],32%,/,3.5µM*
Cc1sc2c(c1C)CN(Cc1ccncc1)CN2C(=O)c1ccco1,-7%,-7%,6%,-22%,25µM*
CCOn1c(=O)c(-c2cccc([N+](=O)[O-])c2)[n+]([O-])c2ccccc21,-10%,-6%[10 µM],-11%,?,?
O=C1CS/C(=N/N=C2CCCC2)N1,/,0%,-5%,/,-4%
Nc1c(C(=O)NCc2cccnc2)sc(=S)n1-c1ccccc1,-11%,-6%,-13%,14µM*,8.9µM*
CCn1nc(C)c(CCN(C)C(=O)Nc2ccc(C)c(Cl)c2)c1C,-4%[46 µM],/,/,/,/
CC(C)C(=O)N1CCN(c2ccc([N+](=O)[O-])cc2Cl)CC1,?,6%[10 µM],5%,-8%,14µM*
CCOc1ccc(S(=O)(=O)Nc2ccc(S(=O)(=O)N3CCCCC3)cc2)cc1,-1%,-19%,6%,-5%,2.2µM*
O=C(Cc1ccccc1)Nc1ccc2c(c1)CCC2,/,-30%,-14%,/,-2%
Cc1ccc(SC/C(O)=C(\C#N)c2nc3ccccc3s2)cc1,-18%,16%[1.9 µM],?,-17%,-3%
CCCCNC(=O)Nc1nc2ccc(CC)cc2s1,-2%[46 µM],-4%[10 µM],-3%,/,-5%
COc1cccc(C(=O)N2CCN(Cc3cccc(F)c3)CC2)c1,0%,-23%[10 µM],-12%,-1%,18µM*
CCN1C(=O)C(O)(CC(=O)c2ccc(-n3cccc3)cc2)c2ccccc21 (stereo not given),-7%,5%[10 µM],6%,-12%,-11%
Cc1ccccc1CN1C(=O)c2ccccc2Sc2ccc(C(=O)NC(C)c3ccccc3)cc21 (stereo not given),-14%[46 µM],/,/,/,/
SMILES,Lamin A splicing,HTT ATP protect,HTT aggregate,HPGD inh,ALDH1A1 inh
S=C(NCCCN1CCOCC1)Nc1cccc(-c2nnc3n2CCCCC3)c1,/,-47%,-6%,/,-14%
Cc1ccc(NC(=O)CNc2cccc(C)c2C)c(C)c1,2%,-4%,-8%,32µM*,8.9µM*
S=c1[nH]cc(-c2ccccc2)n1-c1ccccc1,-4%,-5%,10%,25µM*,3.2µM*
CCCCOc1ccc(-c2cn3ccccc3n2)cc1[N+](=O)[O-],?,-26%[10 µM],-2%,-11%,10µM*
C=CCCCCCCCCCCCC(O)CC(O)CO (stereo not given) (tested in a mixture with another compound),/,-23%,/,-2%,5%
COc1ccc(CCNC2CC(=O)N(CCc3ccc(OC)c(OC)c3)C2=O)cc1 (stereo not given),15%,-10%,-2%,-10%,18µM*
CCOc1cccc(CNc2ccc(O)cc2)c1OCc1ccc(Cl)cc1Cl,?,14%,?,-7%,22µM*
O=C(O)/C=C\C(=O)Nc1ccc2c(c1)-c1ccccc1C2,/,3%[10 µM],/,-13%,-9%[13.5 µM]

# Source: PubChem BioAssay
